# Laboratory results: PubChem BioAssay AID540317 (National Center for Advancing Translational Sciences (NCATS), 2011)
# Screen size: about 390,000 compounds; about 2,200 (0.56%) were called active. Roughly 3% stayed inconclusive and do not appear here. Shown is part of a subset that was picked to be rich in actives. Unmarked numbers belong to inactive results. The call rests on the fitted dose curve; in most records, active means well fitted inhibition curve with a large enough effect; inconclusive means small, poorly fitted or top-dose-only effect; inactive means no such curve, though single readings can be large or run the other way.
# Biological target: Chromobox protein homolog 1 (Homo sapiens) (UniProt P83916)
# Experiment: HTS for Inhibitors of HP1-beta Chromodomain Interactions with Methylated Histone Tails; further: nearly all actives have a fitted effect of over 70% in size
# Settings: AlphaScreen HP1-beta / biotin-H3K9me3 peptide binding; series mostly up to 114 µM; activity change, negative = inhibition: at the top concentration
# Procedure, shortened: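 Compound inhibition of the preformed complex between 50 nM HP1-beta and 50 nM biotinylated H3K9me3 peptide was read by AlphaScreen. Buffer was PBS pH 7.4 with 0.01% Tween-20. Incubations ran 30 min at room temperature, with 10 ug/mL donor/acceptor beads.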
# Potency means the concentration at half of the fitted maximal effect.
# Chain of Chromobox protein homolog 1 (Homo sapiens) (P83916 whole entry, looked up): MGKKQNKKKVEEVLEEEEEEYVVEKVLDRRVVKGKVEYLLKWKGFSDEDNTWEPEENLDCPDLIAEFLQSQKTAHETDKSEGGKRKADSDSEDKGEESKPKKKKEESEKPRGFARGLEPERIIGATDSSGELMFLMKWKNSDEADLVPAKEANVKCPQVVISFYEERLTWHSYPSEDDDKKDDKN
SMILES,Potency,"activity change, negative = inhibition"
COc1cccc(CNC(=O)c2ccc3c(c2)sc2nc(-c4cccc(OC)c4)cn23)c1,–,37.8%
N#Cc1c(N2CCCCC2)nc(N)c2c(N)nc(SCC(=O)O)cc12,35.5 µM (active),–
COc1ccc(C2CC(=O)N(Cc3ccccc3C)c3c2c(C)nn3-c2nc(C)cc(C)n2)c(OC)c1 (configuration not stated),–,39.1%
Cc1cccc(C)c1-n1c(C)cc(/C=C2\C(=O)NN(c3ccccc3)C2=O)c1C,15.8 µM (active),–
CCCCC(=O)OC1=CN(Cc2ccccc2)S(=O)(=O)c2ccccc21,–,107%
COC(=O)c1scc(-c2ccc(C)cc2)c1S(=O)(=O)Nc1cc(Cl)c(OC)cc1OC,–,15.8%
COc1ccc2c(c1)c(=Cc1ccc(N(C)C)cc1)c1cc(-c3ccccc3)[n+](C)n12,39.8 µM (active),–
O=C(Cn1ncn2nc(-c3cccs3)cc2c1=O)NCc1cccc(Br)c1,–,38.2%
CC1(C)N=C(SCc2ccccc2Cl)c2ccccc2N1,–,259%
CSc1nc(-c2ccccc2Cl)nc2c1Cc1c(CO)cnc(C)c1O2,–,14.1%
O=C1C[C@@H](c2ccc3ccccc3c2)N1S(=O)(=O)c1ccccc1[N+](=O)[O-],–,11.9%
Cc1nnc(C)n1-c1ccc(C(=O)Nc2cccc(Br)c2)cc1,–,29% [at 57 µM]
O=C1Nc2ccc(Br)cc2/C1=N/N=C/C1=C(N2CCOCC2)C(=C\c2ccccc2)/CC1,5.62 µM (active),–
COCCCn1c(Cc2csc(Nc3cccc(Cl)c3)n2)nnc1SCC(=O)OC1CCCCC1,50.1 µM (active),–
CCOC(=O)c1cc(-c2ccc(OC)c(S(=O)(=O)Nc3ccc(OC)cc3OC)c2)on1,–,32.8%
CCOC(=O)C1=C(NC(=S)NC(=O)c2ccccc2)c2ccccc2CC1(C)C,–,-12.5%
O=C(CNS(=O)(=O)c1cccs1)N1CCN(c2ccccc2Cl)CC1,–,4.55%
O=S(=O)(Nc1ccc2nc(-c3cccc(Cl)c3)oc2c1)c1ccccc1,–,33.4%
CCOc1cccc(CC(=O)N2CCc3c([nH]c4ccccc34)C2c2ccc(F)cc2)c1OCC (configuration not stated),–,-8.88% [at 57 µM]
Cc1ccc(NC(=O)Nc2sc3nc4n(c(=O)c3c2C)CCC(C)CC4)c(Cl)c1 (configuration not stated),–,61.7%
Cc1cc(C)cc(NC(=O)CSc2nc3nccnc3c(=O)n2CCc2c[nH]c3ccccc23)c1,–,19.8%

SMILES,Potency,"activity change, negative = inhibition"
CC/C=C/C(=O)N1CC2(CC(c3cccc(NC(=O)CC)c3)=NO2)C[C@H]1C(N)=O (some centres not stated),–,67.8%
Cc1ccc2nc(COc3cccc(NC(=O)c4cccc(Cl)c4)c3)cc(=O)n2c1,–,18.7% [at 57 µM]
CN=c1scc(-c2cc(OC)ccc2OC)n1/N=C/c1c(C)[nH]c2ccccc12,31.6 µM (active),–
Cc1cc(C)cc(NC(=O)c2cnc3sc(N4CCCC4)nn3c2=O)c1,–,38.7%
CC(=O)N1CCCc2cc(S(=O)(=O)Nc3ccc(Cl)cc3F)ccc21,–,4.63% [at 57 µM]
COc1cc(OC)c2c(c1C(CCN1CCCCC1)c1ccc(N(C)C)cc1)OC(=O)CC2c1ccc(N(C)C)cc1 (configuration not stated),–,-26%
O=C(NCc1ccccc1)c1cc(-c2cccc(Cl)c2)on1,–,30%
O=C(CN1CCN(c2ccc(O)cc2)CC1)Nc1cc(S(=O)(=O)N2CCOCC2)ccc1Cl,79.4 µM (active),–
Cc1ccccc1CNC(=O)c1cccc(NC(=O)c2nsc3ccccc23)c1,–,27.1% [at 57 µM]
CN1c2ccc(Cl)cc2-c2nc(SCC(=O)Nc3cc(F)ccc3F)ncc2S1(=O)=O,–,12%
COc1ccc(S(=O)(=O)Nc2cc3c(C(=O)OC(C)C)c(C)oc3c3ccccc23)cc1,–,11.2%
Cc1csc2nc(COC(=O)c3ccccc3NC(=O)c3ccccc3Cl)cc(=O)n12,–,-3.59%
O=C1C2C(c3ccccc3)CC=CC2C(c2ccoc2)N1Cc1ccccc1 (configuration not stated),–,5.79%
CCCn1c2ccccc2c2cnn(CC(=O)N(C)c3ccccc3CC)c(=O)c21,–,-12.7%
CCOc1cccc2c1N[C@@H](c1ccc(C(=O)O)cc1)[C@H]1CC=C[C@@H]21,35.5 µM (active),–
COc1ccc(Cl)cc1NC(=O)CCS(=O)(=O)c1ccc(Br)cc1,12.6 µM (active),–
CCOc1ccc(NC(=O)CCc2c(C)nn(-c3ccc(N4CCCC4)nn3)c2C)cc1,–,43.1%
O=c1cc(-c2ccccc2)n2c(SCc3ccccc3)nnc2[nH]1,–,41.7%
CCC(Sc1nnc(-c2ccc(OC)cc2)c(-c2ccc(OC)cc2)n1)C(=O)NC1CCCCC1 (configuration not stated),–,27.6%
O=C(CSc1nc(-c2cccc(F)c2)[nH]c1-c1ccccc1)Nc1ccc2c(c1)OCO2,–,-8.38%
COc1cccc(N2CCN(c3ccc4nnc(CCC(=O)N5CCN(C)CC5)n4n3)CC2)c1,–,12% [at 57 µM]

SMILES,Potency,"activity change, negative = inhibition"
Cc1sc2nc(CC(N)=O)[nH]c(=O)c2c1-c1ccccc1,–,14.8%
O=C(OC12CC3CC(CC(C3)C1)C2)c1ccc(NCc2cc(O)ccc2O)cc1,70.8 µM (active),–
O=S(=O)(NCCS(=O)(=O)N1CCN(c2ccccc2)CC1)c1ccc(Cl)cc1,–,22.9% [at 57 µM]
CC(=O)Nc1ccc(S(=O)(=O)N2CCN(c3ccccc3)CC2)cc1,–,15.4%
Cc1ccc(S(=O)(=O)N2CCN(c3nc(-n4cnc5ccccc54)nc4ccccc34)CC2)cc1,–,5.58%
C/C=C(\C)C(=O)N1CC2(CC(c3cccc(NC(=O)CCCCC)c3)=NO2)C[C@@H]1C(N)=O (some centres not stated),–,13.4%
CCN1/C(=C\c2ccc3ccccc3[n+]2CC)Sc2cc(C)ccc21,–,-18.2%
O=C(Nc1ccc(CSc2ccccc2)cc1)c1ccc(CN2CCOCC2)cc1,–,25.2%
CCCC1CCC(=NNC(=S)NCCc2ccccc2)CC1 (configuration not stated),44.7 µM (active),–
CC(=O)c1ccc(N2CCN(CC(=O)Nc3ccccc3N3CCOCC3)CC2)cc1,–,34.2%
COc1ccc(Cn2c(=O)[nH]c3cc(C(=O)N4CCN(C(=O)c5ccco5)CC4)ccc3c2=O)cc1,–,24.4%
Cc1ccc(-c2nc(S(=O)(=O)c3ccc(C)cc3)c(N3CCCCCC3)o2)cc1,–,-4.1%
COc1ccc(/C=C2/C(=O)N(c3ccccc3)N=C2C)c(OC)c1,12.6 µM (active),–
Cc1nc2c(c(C)nn2-c2ccccc2)c(C)c1CCC(=O)NCCc1ccc(Cl)cc1,–,24.9%
Cc1cccc(C)c1NC(=O)CNC(=O)C1CCCC1,–,9.1%
FC(F)(F)C1CCCN(c2nsc3ccccc23)C1 (configuration not stated),3.16 µM (active),–
Cn1nnc(NC(=S)NC(=O)c2ccccc2)n1,70.8 µM (active),–
Cc1ccc(Cl)cc1N(C)C(=O)Cn1nc(Cc2cccnc2)c2ccccc2c1=O,–,13.5%
COc1ccc(-c2nn3c(-c4ccc(OC)cc4)nnc3c3ccccc23)cc1,–,33.3%
COc1ccc(OC)c(NC(=O)CSC2=Nc3ccccc3C3=NC(CC(=O)NCc4ccc(F)cc4)C(=O)N23)c1 (configuration not stated),–,-3.25%
